{
  "source": "the supplement of paper PMC11172423",
  "note": "Unmarked numbers belong to inactive results.",
  "data": [
    {"system": "Madurella mycetomatis MM55", "assay": "growth relative to untreated control; higher = less inhibition, active = 20 or less", "settings": "25 µM", "experimental": "(§1)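 Hyphal fragments of M. mycetomatis MM55 or F. senegalensis CBS197.79 in RPMI 1640/MOPS were exposed to each MMV COVID Box or Global Health Priority Box compound at 100 or 25 µM for 7 days at 37 °C. Viability was read with MTS (490 nm, M. mycetomatis) or resazurin (600 nm, F. senegalensis), background-corrected with a medium-only control and expressed as % growth relative to the untreated growth control. Inhibition of more than 80% was taken as growth inhibition.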", "values": [
      {"smiles": "CN1CCN(c2ccc(C(=O)NCc3cnc(C#N)nc3NCC(C)(C)C)cc2)CC1", "growth": "72.9%"},
      {"smiles": "CC(C)(C)[S@@](=O)N1Cc2cc(C(=O)NCCc3ccncc3)nc(-c3cccc(-c4ccccc4)c3)c2[C@H]1CCO", "growth": "67.6%"},
      {"smiles": "CCOc1ccccc1NC(=O)Cn1c(=O)n(Cc2ccccc2)c(=O)c2c(C)c(C(=O)N(C)C)sc21", "growth": "104%"},
      {"smiles": "CC[C@H](Nc1ncnc2[nH]cnc12)c1nc2cccc(F)c2c(=O)n1-c1ccccc1", "growth": "103%"},
      {"smiles": "C=CCNc1nc(NCC=C)nc(N2CCN(C(c3ccc(F)cc3)c3ccc(F)cc3)CC2)n1", "growth": "91.8%"},
      {"smiles": "CC(C)(C)Nc1ncc2nc(Nc3cccc(C(F)(F)F)c3)n(CC3CCNCC3)c2n1", "growth": "107%"},
      {"smiles": "C[C@H]1c2cccc(O)c2C(=O)C2=C(O)[C@]3(O)C(O)=C(C(N)=O)C(=O)[C@@H](N(C)C)[C@@H]3[C@@H](O)[C@@H]21", "growth": "63.1%"},
      {"smiles": "CNCc1[cH-]ccc1CNc1ccnc2cc(Cl)ccc12.[Fe+2].c1cc[cH-]c1", "growth": "2.78% (active)"},
      {"smiles": "Cc1ccc(Cl)cc1NC(=O)c1c(-c2ccccc2Cl)noc1C", "growth": "32.8%"},
      {"smiles": "CC(C)CC(NC(=O)N1CCOCC1)C(=O)NC(/C=C/S(=O)(=O)c1ccccc1)CCc1ccccc1", "note": "(stereo not given)", "growth": "86.4%"},
      {"smiles": "CC[C@H](C)[C@H]1O[C@]2(C=C[C@@H]1C)C[C@@H]1C[C@@H](C/C=C(\\C)[C@@H](O[C@H]3C[C@H](OC)[C@@H](O[C@H]4C[C@H](OC)[C@H](NC(C)=O)[C@H](C)O4)[C@H](C)O3)[C@@H](C)/C=C/C=C3\\CO[C@@H]4[C@H](O)C(C)=C[C@@H](C(=O)O1)[C@]34O)O2", "growth": "74.9%"},
      {"smiles": "Nc1nc(Nc2ccc3c(c2)CC[C@@H](N2CCCC2)CC3)nn1-c1cc2c(nn1)-c1ccccc1CCC2", "growth": "4.07% (active)"},
      {"smiles": "Fc1ccc([C@@H]2CCNC[C@H]2COc2ccc3c(c2)OCO3)cc1", "growth": "5.94% (active)"},
      {"smiles": "Nc1nc(NC2CC2)c2ncn([C@H]3C=C[C@@H](CO)C3)c2n1", "growth": "97%"},
      {"smiles": "COc1ccc(-c2ccc3c(-c4ccc(F)cc4)cnc(N)c3c2)cn1", "growth": "88.1%"},
      {"smiles": "CO[C@H]1C[C@H](O[C@@H]2/C(C)=C/C[C@@H]3C[C@@H](C[C@]4(CC[C@H](C)[C@@H](C5CCCCC5)O4)O3)OC(=O)[C@@H]3C=C(C)/C(=N/O)[C@H]4OC/C(=C\\C=C\\[C@@H]2C)[C@]43O)O[C@@H](C)[C@@H]1O", "growth": "88.8%"},
      {"smiles": "CC(C)(C)Nc1ncc2nc(Nc3cc(Cl)cc(C(F)(F)F)c3)n([C@H]3C[C@H](N)C3)c2n1", "growth": "7.82% (active)"},
      {"smiles": "CN(C)CCCN1c2ccccc2CCc2ccc(Cl)cc21", "growth": "38.1%"},
      {"smiles": "Cc1ccc(NC(=O)c2ccc(CN3CCN(C)CC3)cc2)cc1Nc1nccc(-c2cccnc2)n1", "growth": "86%"},
      {"smiles": "CCCCOC(=O)c1c(C)cnc2ccccc12", "growth": "86.7%"}
    ]},
    {"system": "Madurella mycetomatis MM55", "assay": "growth relative to untreated control; higher = less inhibition, active = 20 or less", "settings": "100 µM", "experimental": "as §1", "values": [
      {"smiles": "CN1CCN(c2ccc(C(=O)NCc3cnc(C#N)nc3NCC(C)(C)C)cc2)CC1", "growth": "3.97% (active)"},
      {"smiles": "CC(C)(C)[S@@](=O)N1Cc2cc(C(=O)NCCc3ccncc3)nc(-c3cccc(-c4ccccc4)c3)c2[C@H]1CCO", "growth": "52.9%"},
      {"smiles": "CCOc1ccccc1NC(=O)Cn1c(=O)n(Cc2ccccc2)c(=O)c2c(C)c(C(=O)N(C)C)sc21", "growth": "109%"},
      {"smiles": "CC[C@H](Nc1ncnc2[nH]cnc12)c1nc2cccc(F)c2c(=O)n1-c1ccccc1", "growth": "83.5%"},
      {"smiles": "C=CCNc1nc(NCC=C)nc(N2CCN(C(c3ccc(F)cc3)c3ccc(F)cc3)CC2)n1", "growth": "83.9%"},
      {"smiles": "CC(C)(C)Nc1ncc2nc(Nc3cccc(C(F)(F)F)c3)n(CC3CCNCC3)c2n1", "growth": "69.3%"},
      {"smiles": "C[C@H]1c2cccc(O)c2C(=O)C2=C(O)[C@]3(O)C(O)=C(C(N)=O)C(=O)[C@@H](N(C)C)[C@@H]3[C@@H](O)[C@@H]21", "growth": "91.7%"},
      {"smiles": "CNCc1[cH-]ccc1CNc1ccnc2cc(Cl)ccc12.[Fe+2].c1cc[cH-]c1", "growth": "2.49% (active)"},
      {"smiles": "Cc1ccc(Cl)cc1NC(=O)c1c(-c2ccccc2Cl)noc1C", "growth": "131%"},
      {"smiles": "CC(C)CC(NC(=O)N1CCOCC1)C(=O)NC(/C=C/S(=O)(=O)c1ccccc1)CCc1ccccc1", "note": "(stereo not given)", "growth": "96.5%"},
      {"smiles": "CC[C@H](C)[C@H]1O[C@]2(C=C[C@@H]1C)C[C@@H]1C[C@@H](C/C=C(\\C)[C@@H](O[C@H]3C[C@H](OC)[C@@H](O[C@H]4C[C@H](OC)[C@H](NC(C)=O)[C@H](C)O4)[C@H](C)O3)[C@@H](C)/C=C/C=C3\\CO[C@@H]4[C@H](O)C(C)=C[C@@H](C(=O)O1)[C@]34O)O2", "growth": "116%"},
      {"smiles": "Nc1nc(Nc2ccc3c(c2)CC[C@@H](N2CCCC2)CC3)nn1-c1cc2c(nn1)-c1ccccc1CCC2", "growth": "4.45% (active)"},
      {"smiles": "Fc1ccc([C@@H]2CCNC[C@H]2COc2ccc3c(c2)OCO3)cc1", "growth": "3.06% (active)"},
      {"smiles": "Nc1nc(NC2CC2)c2ncn([C@H]3C=C[C@@H](CO)C3)c2n1", "growth": "83.8%"},
      {"smiles": "COc1ccc(-c2ccc3c(-c4ccc(F)cc4)cnc(N)c3c2)cn1", "growth": "38.6%"},
      {"smiles": "CO[C@H]1C[C@H](O[C@@H]2/C(C)=C/C[C@@H]3C[C@@H](C[C@]4(CC[C@H](C)[C@@H](C5CCCCC5)O4)O3)OC(=O)[C@@H]3C=C(C)/C(=N/O)[C@H]4OC/C(=C\\C=C\\[C@@H]2C)[C@]43O)O[C@@H](C)[C@@H]1O", "growth": "111%"},
      {"smiles": "CC(C)(C)Nc1ncc2nc(Nc3cc(Cl)cc(C(F)(F)F)c3)n([C@H]3C[C@H](N)C3)c2n1", "growth": "5.73% (active)"},
      {"smiles": "CN(C)CCCN1c2ccccc2CCc2ccc(Cl)cc21", "growth": "3.39% (active)"},
      {"smiles": "Cc1ccc(NC(=O)c2ccc(CN3CCN(C)CC3)cc2)cc1Nc1nccc(-c2cccnc2)n1", "growth": "70.7%"},
      {"smiles": "CCCCOC(=O)c1c(C)cnc2ccccc12", "growth": "141%"}
    ]}
  ]
}
